Experimental findings from PubChem BioAssay (NCI) are described below.

Structures are written as SMILES. Compounds without any hit were thinned out: in the full panel of roughly 83,000, 20% have a hit.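 The endpoint reported here, percent growth, reads 100 for growth as untreated, 0 for no net growth and -100 for all cells dead.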 A number with no mark means an inactive call. Active and inactive are the calls of the source. Rule for the calls: active = growth percent below 10; inactive = the rest.

Common to all, as to assay: NCI-60 one-dose screen, 48 h (100 = growth as untreated, 0 = no growth, -100 = all killed)
Common to all, as to settings: 10 µM unless noted

For assay [1], the system named is HCT-15 colon.
Assay [2] deals with HT29 colon.
The test system of assay [3] is SNB-75 CNS.
The test system of assay [4] is SNB-19 CNS.
The subject of assay [5] is U251 CNS.
Assay [6] concerns PC-3 prostate.
Assay [7] relates to SK-MEL-5 melanoma.
The test system of assay [8] is UACC-62 melanoma.
Assay [9] concerns LOX IMVI melanoma.
For assay [10], the system named is SK-MEL-28 melanoma.
Assay [11] relates to EKVX NSCLC.
Assay [12] deals with SN12C renal.
In assay [13] the test system is UO-31 renal.
Assay [14] concerns TK-10 renal.
Assay [15] deals with ACHN renal.
The subject of assay [16] is CAKI-1 renal.
Assay [17] concerns A498 renal.
In assay [18] the test system is CCRF-CEM leukemia.
Assay [19] has as its system MOLT-4 leukemia.

Take `O=c1[nH]ccc2c(S(=O)(=O)N3CCCNCC3)cccc12`: the growth is 93.3% in [1]; 82.2% in assay [2]; 54.6% in assay [3]; 97.4% in assay [4]; 101% in assay [5]; 86.9% in [6]. Moreover, the growth was 109% in assay [7]; 70.1% in [8]; 90.6% in assay [9]; 67% in assay [10]; 65.4% in [11]; 69.2% in assay [12]. Further, the growth is 40.6% in [13]; 26% in assay [14]; 41.7% in assay [15]; 55.5% in [16]; 36.3% in assay [17]; 89.1% in assay [18]. For the same molecule, the growth in [19] is 84.9%.

As for `CO[C@H]1C[C@@H]2CC[C@@H](C)[C@@](O)(O2)C(=O)C(=O)N2CCCC[C@H]2C(=O)O[C@H]([C@H](C)C[C@@H]2CC[C@@H](OP(C)(C)=O)[C@H](OC)C2)CC(=O)[C@H](C)/C=C(\C)[C@@H](O)[C@@H](OC)C(=O)[C@H](C)C[C@H](C)\C=C/C=C/C=C/1C`, the growth is 47.6% in assay [1]; 40.3% in assay [2]; 17.6% in [3]; 53% in [4]; 40.4% in assay [5]; 42.2% in assay [6]. The growth in assay [7] was 51.6%; in [8], 39.5%; in assay [9] it was 42.7%; in assay [10] it was 54.4%; in assay [11], 49.8%; in [12] it was 53.9%. Also, the growth in [13] is 27.3%; in assay [14] it was 46%; in assay [15], 54.4%; in [16] it was 50.1%; in [17], 2.06% (active); in assay [18], 37.2%. Moreover, in assay [19], the growth is 28.8%.

On to `COc1cc2c(cc1O)c(=O)n(CCN(C)C)c1c3cc4c(cc3ncc21)OCO4`, for which the growth is 2.84% (active) in assay [1]; 8.08% (active) in assay [2]; -37.2% (active) in assay [3]; -0.441% (active) in [4]; -49% (active) in assay [5]; -9.82% (active) in assay [6]. Further, the growth was -50.9% (active) in assay [7]; -54.2% (active) in assay [8]; -56.3% (active) in [9]; -7.55% (active) in assay [10]; 9.22% (active) in [11]; -5.86% (active) in assay [12]. Moreover, the growth is -46.8% (active) in assay [13]; -45.5% (active) in assay [14]; -61.8% (active) in assay [15]; -10.2% (active) in assay [16]; -59.8% (active) in assay [17]; -11.3% (active) in assay [18]. The growth in assay [19] is -15.9% (active).

As for `CNc1ncc2cc(-c3cc(NC(=O)NCCC(C)(C)C)c(F)cc3C)c(C)nc2n1`, the growth is 19% in [1]; 3.91% (active) in [2]; -16.9% (active) in assay [3]; 23.6% in [4]; 16% in [5]; 49.1% in [6]. Further, the growth in assay [7] is 23.6%; in assay [8], -7.93% (active); in assay [9], -34.1% (active); in [10], -6.47% (active); in [11], 29.4%; in [12], 18.6%. Besides, the growth is 3.87% (active) in assay [13]; -4.98% (active) in assay [14]; 5.23% (active) in assay [15]; 4.36% (active) in assay [16]; -35.4% (active) in assay [17]; 63.1% in [18]. The growth in assay [19] is 20.6%.

As to `COc1cc2ncnc(Nc3cccc(Cl)c3F)c2cc1OC(=O)N1CCN(C)C[C@H]1C`, the growth in assay [1] was 75.1%; in assay [2] it was 53.9%; in assay [3], 71%; in assay [4] it was 83.4%; in assay [5], 75.8%; in assay [6], 64.4%. For the same molecule, the growth was 81.3% in [7]; 77.3% in [8]; 79.6% in [9]; 87.3% in [10]; 57.8% in assay [11]; 50.1% in [12]. For the same molecule, the growth was 41.6% in assay [13]; 28.1% in assay [14]; 19.5% in assay [15]; 43.2% in assay [16]; 82.8% in [17]; 74.7% in assay [18]. The growth in assay [19] is 67.7%.

For the molecule `Cc1ccc(NC(=O)Nc2ccc(Nc3ncnc4sc5c(c34)CCOC5)cc2)cc1Cl`, the growth in [1] is 106%; in assay [2] it was 81.2%; in assay [3], 69.8%; in [4], 103%; in [5], 87.7%; in assay [6], 81.2%. The growth was 95% in assay [7]; 95.4% in [8]; 97.3% in assay [9]; 111% in assay [10]; 110% in assay [11]; 102% in [12]. Besides, the growth in assay [13] is 78.6%; in assay [14], 103%; in assay [15] it was 94.6%; in [16] it was 91.7%; in assay [17], 90.4%; in [18], 90.3%. The growth in [19] is 88.9%.

In the case of `O=C(/C=C/c1ccc2c(c1)OCO2)c1c(O)c2ccccc2oc1=O`, the growth in assay [1] was 97.1%; in [2], 96.6%; in assay [3], 87.7%; in assay [4], 115%; in assay [5] it was 101%; in [6], 95.9%. Moreover, the growth in assay [7] was 111%; in assay [8], 96.7%; in assay [9], 94.6%; in [10], 112%; in assay [11], 108%; in assay [12] it was 106%. The growth in assay [13] was 90.1%; in assay [14], 113%; in assay [15], 102%; in [16] it was 95%; in [17] it was 107%; in assay [18] it was 103%. Further, the growth in [19] was 77.6%.

As for `COC(=O)[C@H](Cc1ccccc1)NC(=O)[C@@H](OC)[C@@H]1Cc2cc3cc(OC4CC(OC5CC(O)C(O)C(C)O5)C(O)C(C)O4)c(C)c(O)c3c(O)c2C(=O)[C@H]1OC1CC(OC2CC(OC3CC(C)(O)C(O)C(C)O3)C(O)C(C)O2)C(O)C(C)O1` (some centres not stated), the growth in [1] is 5.61% (active); in assay [2] it was 4.24% (active); in [3] it was -86.8% (active); in [4] it was 4.82% (active); in assay [5], 2.62% (active); in [6], -9.57% (active). In addition, the growth was -78% (active) in assay [7]; -56.6% (active) in assay [8]; -18.2% (active) in [9]; -27% (active) in assay [10]; -2.04% (active) in assay [11]; 4.42% (active) in [12]. Further, the growth in assay [13] is -7.79% (active); in [14], 6.76% (active); in [15], -8.69% (active); in assay [16], 15.3%; in [17], -40.3% (active); in assay [18], 4.07% (active). Also, the growth in assay [19] was -5.77% (active).
